Screens: PubChem, Broad Institute
T cruzi growth = inhibitors of T. cruzi proliferation; T. cruzi beta-gal in NIH3T3, GalScreen luminescence, 90 h; inhibition, % at 8.34 µM; actives 5.9% (n = 77,000);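 active = mean inhibition above about 93%, with at least 55% of replicates each passing it, limit read from the data, passing the limit was not always enough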
C diff HTS = blocks growth of Clostridium difficile; Clostridium difficile clinical isolate growth, OD600, 24 h; hits give low values; growth activity, negative = inhibition, % at 16 µg/mL (by protocol); actives 0.25% (n = 86,000); AID 1259249;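 active = mean growth activity at or below -80% and every replicate also at or below -80%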
Pf Dd2 growth = blocks growth of Plasmodium falciparum Dd2 parasites; P. falciparum Dd2 growth, SYBR Green, 72 h; hits give low values; actives 2.3% (n = 94,000); activity change, % at 10 µM; in the data active = activity change below about -80%
Numbers stand for hits; ! = a repeat was not active. An excerpt weighted towards active compounds, which were near 6.7% of everything screened.

How did C[C@@H]1CCCCO[C@H](CN(C)Cc2ccncc2)[C@H](C)CN([C@H](C)CO)C(=O)c2cc(NC(=O)Nc3ccc(F)cc3)ccc2O1 do in these assays?
T cruzi growth: inactive; C diff HTS: inactive; Pf Dd2 growth: inactive

How did C[C@@H]1CN([C@@H](C)CO)C(=O)c2cc(C#Cc3ccccc3F)cnc2O[C@@H]1CN(C)C(=O)Cc1ccccc1 do in these assays?
T cruzi growth: inactive; C diff HTS: inactive; Pf Dd2 growth: inactive

How did CNC(=O)C[C@@H]1CC[C@H]2[C@@H](COc3ccc(NC(=O)C(C)C)cc3C(=O)N2C)O1 do in these assays?
T cruzi growth: inactive; C diff HTS: inactive; Pf Dd2 growth: inactive

Results for COc1cccc(NC(=O)N(C)C[C@H]2Oc3cc(C#CC4(O)CCCC4)ccc3S(=O)(=O)N([C@H](C)CO)C[C@H]2C)c1 ?
C diff HTS: inactive; Pf Dd2 growth: inactive

How did C[C@@H]1CN([C@H](C)CO)C(=O)c2cc(C#Cc3cccc(F)c3)cnc2O[C@@H]1CN(C)C(=O)c1ccccc1F do in these assays?
T cruzi growth: inactive; C diff HTS: inactive; Pf Dd2 growth: -81

How did C[C@@H]1CN([C@H](C)CO)C(=O)c2cc(NS(=O)(=O)c3ccc(Cl)cc3)ccc2O[C@@H](C)CCCCO[C@@H]1CN(C)C(=O)Cc1ccccc1 do in these assays?
T cruzi growth: inactive; C diff HTS: inactive; Pf Dd2 growth: inactive

What do the screens show for `C[C@H](CO)N1C[C@H](C)[C@@H](CN(C)CC2CC2)Oc2ccc(NC(=O)Nc3cccc4ccccc34)cc2CC1=O`?
T cruzi growth: inactive; C diff HTS: inactive; Pf Dd2 growth: -86.3

What do the screens show for `COc1ccc2c3c(n(C)c2c1)[C@H](CO)N(C(C)=O)CC31CN(C(=O)c2ccccc2)C1`?
C diff HTS: inactive; Pf Dd2 growth: inactive

Results for O=C(C1CC1)N1CCCCN2[C@@H](CO)[C@@H](c3ccc(C#CC4CC4)cc3)[C@@H]2C1 ?
T cruzi growth: inactive; C diff HTS: inactive; Pf Dd2 growth: inactive

Results for COc1cccc(NC(=O)N2[C@@H](CO)[C@@H](c3ccccc3)[C@@H]2CNCC(C)C)c1 ?
T cruzi growth: inactive; C diff HTS: inactive; Pf Dd2 growth: -81

How did C[C@@H]1CN([C@H](C)CO)C(=O)Cc2cc(NC(=O)Nc3ccc(C(F)(F)F)cc3)ccc2O[C@@H]1CN(C)C(=O)Nc1cccc2ccccc12 do in these assays?
T cruzi growth: inactive; C diff HTS: inactive; Pf Dd2 growth: inactive

What do the screens show for `N#C[C@@H]1[C@@H](c2ccc(C#Cc3ccccc3F)cc2)[C@H](CO)N1C(=O)C1CCC1`?
T cruzi growth: inactive; C diff HTS: inactive; Pf Dd2 growth: inactive

What do the screens show for `C[C@H]1CN([C@@H](C)CO)C(=O)c2cc(NC(=O)Nc3cccc4ccccc34)ccc2O[C@H]1CN(C)C(=O)Nc1ccc(C(F)(F)F)cc1`?
T cruzi growth: inactive; C diff HTS: inactive; Pf Dd2 growth: -91

How did COc1ccc2c3c(n(C)c2c1)[C@H](CO)N(C(=O)CC1CC1)CC31CCN(C(=O)C2CCCC2)CC1 do in these assays?
C diff HTS: inactive; Pf Dd2 growth: inactive

What do the screens show for `COc1cccc(-c2ccc(C3[C@H]4CNC[C@@H]3N4C(=O)Nc3ccc(C(F)(F)F)cc3)cc2)c1` (some centres undefined)?
C diff HTS: -94.1!; Pf Dd2 growth: inactive

What do the screens show for `C[C@H]1CN([C@@H](C)CO)C(=O)c2cc(C#Cc3cccc(F)c3)cnc2O[C@H]1CN(C)C(=O)c1ccccc1F`?
T cruzi growth: inactive; C diff HTS: inactive; Pf Dd2 growth: -82

How did CCCNC(=O)N1[C@H](CO)[C@@H](c2ccccc2-c2ccc(OC)cc2)[C@@H]1C#N do in these assays?
C diff HTS: inactive; Pf Dd2 growth: inactive

What do the screens show for `C/C=C/c1ccc([C@H]2[C@@H](CNCC)N(c3nc(C)c(C)s3)[C@H]2CO)cc1`?
T cruzi growth: inactive; C diff HTS: inactive; Pf Dd2 growth: inactive

How did C[C@H](CO)N1C[C@H](C)[C@@H](CN(C)Cc2ccc(C(=O)O)cc2)OCCCC[C@H](C)Oc2ccc(NC(=O)Nc3cccc4ccccc34)cc2C1=O do in these assays?
T cruzi growth: inactive; C diff HTS: inactive; Pf Dd2 growth: inactive

What do the screens show for `COc1ccc(-c2ccccc2[C@@H]2[C@@H](CO)N(C(=O)NC(C)C)[C@H]2C#N)cc1`?
C diff HTS: inactive; Pf Dd2 growth: inactive

What do the screens show for `COc1ccc(S(=O)(=O)Nc2ccc3c(c2)CC(=O)N([C@H](C)CO)C[C@H](C)[C@H](CN(C)Cc2ccc(C(=O)Nc4ccccc4N)cc2)O3)cc1`?
T cruzi growth: inactive; C diff HTS: inactive; Pf Dd2 growth: -81.2

What do the screens show for `C/C=C/c1ccc2c(c1)[C@H]1[C@H](CCN1C(=O)C1CCCC1)[C@@H](CO)N2`?
C diff HTS: inactive; Pf Dd2 growth: -86

What do the screens show for `C[C@H](O)C#Cc1ccc([C@H]2[C@@H](CO)N3CCCCN(C(=O)c4ccncc4)C[C@H]23)cc1`?
T cruzi growth: inactive; C diff HTS: inactive; Pf Dd2 growth: inactive

What do the screens show for `COc1ccccc1-c1ccccc1[C@H]1[C@H](C#N)N(C(=O)C2CC2)[C@H]1CO`?
C diff HTS: inactive; Pf Dd2 growth: inactive

What do the screens show for `N#C[C@H]1[C@H](c2ccc(C3=CCCCC3)cc2)[C@@H](CO)N1S(=O)(=O)c1cccc(F)c1`?
T cruzi growth: inactive; C diff HTS: inactive; Pf Dd2 growth: inactive

Results for CN(C)C(=O)c1ccc(-c2ccc3n(c2=O)C[C@@H]2[C@@H](CO)[C@H](C(=O)NCCc4ccccc4)N[C@H]32)cc1 ?
T cruzi growth: inactive; C diff HTS: inactive

What do the screens show for `COc1ccc(-c2cnc3c(c2)C(=O)N([C@H](C)CO)C[C@H](C)[C@H](CN(C)C(=O)Cc2ccncc2)O3)cc1`?
T cruzi growth: inactive; C diff HTS: inactive; Pf Dd2 growth: inactive

How did O=C(Cc1ccncc1)NCC[C@H]1CC[C@H](NS(=O)(=O)c2ccccc2Cl)[C@H](CO)O1 do in these assays?
T cruzi growth: inactive; Pf Dd2 growth: inactive

How did C[C@H]1CN([C@@H](C)CO)C(=O)c2cccc(NC(=O)CCCCCC(=O)Nc3ccccc3N)c2O[C@H]1CN(C)Cc1ccc(-c2ccccc2)cc1 do in these assays?
C diff HTS: inactive; Pf Dd2 growth: -85

Results for COc1ccc(CN(C)C[C@H]2Oc3ccc(NS(=O)(=O)c4ccc(C)cc4)cc3C(=O)N([C@H](C)CO)C[C@@H]2C)cc1 ?
T cruzi growth: inactive; C diff HTS: inactive; Pf Dd2 growth: inactive

How did C[C@@H]1CN([C@H](C)CO)C(=O)c2cc(NS(C)(=O)=O)ccc2O[C@@H](C)CCCCO[C@@H]1CN(C)S(=O)(=O)c1cccs1 do in these assays?
T cruzi growth: inactive; C diff HTS: inactive; Pf Dd2 growth: inactive

Results for C[C@H]1CN([C@@H](C)CO)C(=O)c2cc(NC(=O)Cc3cn(C)c4ccccc34)ccc2O[C@@H]1CN(C)CC1CC1 ?
C diff HTS: inactive; Pf Dd2 growth: -82.8

How did CN1c2ccc(C#Cc3ccc(F)cc3)cc2[C@H]2[C@H](CCN2S(=O)(=O)c2ccccc2F)[C@@H]1CO do in these assays?
T cruzi growth: inactive; C diff HTS: inactive; Pf Dd2 growth: inactive

Results for Cc1noc(C)c1NC(=O)N(C)C[C@@H]1Oc2ncc(C#CCN(C)C)cc2C(=O)N([C@@H](C)CO)C[C@H]1C ?
T cruzi growth: inactive; C diff HTS: inactive; Pf Dd2 growth: inactive

Results for O=C(Cc1ccccc1)N1CC[C@@H]2[C@H](CO)Nc3ccc(-c4ccc(F)cc4)cc3[C@@H]21 ?
T cruzi growth: inactive; C diff HTS: inactive; Pf Dd2 growth: inactive

How did COc1cccc(S(=O)(=O)Nc2ccc3c(c2)C(=O)N(C)[C@@H]2CC[C@H](CC(=O)O)O[C@@H]2CO3)c1 do in these assays?
T cruzi growth: inactive; C diff HTS: inactive; Pf Dd2 growth: inactive

Results for COc1ccc(C#Cc2ccc([C@@H]3[C@@H](CO)N4CCCCN(S(=O)(=O)c5ccccc5)C[C@@H]34)cc2)cc1 ?
T cruzi growth: inactive; C diff HTS: inactive; Pf Dd2 growth: inactive

How did C[C@@H]1CN([C@H](C)CO)C(=O)c2cccc(NC(=O)CCCCCC(=O)Nc3ccccc3N)c2O[C@@H]1CN(C)Cc1ccc(-c2ccccc2)cc1 do in these assays?
C diff HTS: inactive; Pf Dd2 growth: -89
